# High-throughput results (PubChem)
# APP transl inh – inhibitors of APP translation via 5'UTR reporter, primary screen, APP 5'UTR luciferase, SH-SY5Y cells. SH-SY5Y APP 5'UTR-luciferase reporter, luminescence. inhibition, % at 2 µM. 0.82% of 190,000 active;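 active = inhibition above a set limit, derived from the sample mean plus 3 SD, cut at about 45% in these data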
# APP 5'UTR act – activators of APP 5'UTR luciferase reporter, primary screen, SH-SY5Y cells; SH-SY5Y APP 5'UTR luciferase reporter, luminescence; zero percent = DMSO vehicle wells; activation, % at 2 µM; 1% of 190,000 active; AID 1276, 2008;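 active = activation above a set limit, based on mean plus 3 SD of controls, cut at about 140% in these data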
# NF-kB neuron act – activators of NF-kB expression in neurons, primary screen, cell-based, HTS | human neuronal cells, NF-kB reporter expression; hits give high values | fold change at 12.5 µM | 1.6% of 190,000 active | AID 1239, 2008; in the data active = fold change above about 3.3
# STAT1 activator – STAT1 signaling activators, primary screen, cell-based, HTS, luciferase reporter. NIH 3T3 STAT1-luciferase reporter, IFN-gamma, luminescence; 100% = IFN-gamma alone, no compound. activation (% of control), % at 5.5 µM. 2.6% of 200,000 active. AID 932, 2007;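 active = activation above the screen-wide mean activation plus 3 SD, cut at about 130% in these data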;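 note: raw ratio to IFN-gamma control signal so 100% means no change and 0% no light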
# Wee1 degr inh – Wee1 degradation inhibitors, primary screen, cell-based, HeLa, Wee1K328M-luciferase, luminescence; reporter increase, % at 5 µM; Wee1-like protein kinase (Homo sapiens), P30291; 1.2% of 220,000 active; HeLa Luc-Wee1K328M stability; 100% = proteasome inhibitor MG132 effect;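 active = activation above the mean of all tested compounds plus 3 SD, set per screening run, cut at about 8.8% in these data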;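 note: cells exposed to compound for 20 h before luminescence read; 0% = DMSO alone and 100% = MG132 at 30 µM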
# Target sequence (P30291 whole entry K328M): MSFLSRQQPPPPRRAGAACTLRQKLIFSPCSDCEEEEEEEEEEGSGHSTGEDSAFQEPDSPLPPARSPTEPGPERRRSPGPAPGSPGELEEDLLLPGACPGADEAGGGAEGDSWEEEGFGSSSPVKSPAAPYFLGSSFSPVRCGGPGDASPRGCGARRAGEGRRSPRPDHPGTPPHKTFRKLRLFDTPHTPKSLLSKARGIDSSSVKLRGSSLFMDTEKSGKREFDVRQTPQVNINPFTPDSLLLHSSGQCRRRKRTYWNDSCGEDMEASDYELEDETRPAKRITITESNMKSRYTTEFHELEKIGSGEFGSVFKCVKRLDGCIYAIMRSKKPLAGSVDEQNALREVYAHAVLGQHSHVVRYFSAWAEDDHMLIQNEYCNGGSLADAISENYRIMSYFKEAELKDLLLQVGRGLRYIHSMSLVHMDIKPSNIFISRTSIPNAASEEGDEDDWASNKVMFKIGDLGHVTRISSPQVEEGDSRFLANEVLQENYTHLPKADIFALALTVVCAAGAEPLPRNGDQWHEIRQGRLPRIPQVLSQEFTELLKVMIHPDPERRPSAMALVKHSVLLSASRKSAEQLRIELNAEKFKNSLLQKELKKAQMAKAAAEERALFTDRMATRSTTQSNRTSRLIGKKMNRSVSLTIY
# Hsp70 activator – Hsp70 transcriptional activators, primary screen, cell-based, HeLa, Hsp70 promoter luciferase, luminescence, 10 µM; HeLa Hsp70 promoter luciferase reporter; scaled: vehicle 0, proteasome-inhibitor control 100%; activation, % at 10 µM; 0.04% of 200,000 active; AID 1203, 2008;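 active = activation above the mean across all tested compounds plus 3 SD, cutoff set per campaign, cut at about 5.5% in these data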;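 note: 100% = MG132 at 30 µM as the positive control and 0% = DMSO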
# * hit, by the source's call; / = no result given. Only some compounds are listed: those with a hit (about 4.8% of all), similar ones and a draw of the others.
SMILES,APP transl inh,APP 5'UTR act,NF-kB neuron act,STAT1 activator,Wee1 degr inh,Hsp70 activator
Cc1ccc(C(C)C)c(OCc2ccc(C(=O)N/N=C/c3cccc(O)c3O)cc2)c1,80*,-80,1.5,108,9,-1
CSc1nnc(-c2ccccc2SC)o1,-8,8,1.3,97,-1,0
COC(=O)[C@@H](NC(=O)Nc1ccc(OC(F)(F)F)cc1)C(C)C,2,-2,1.4,101,0,0
O=[N+]([O-])c1ccc2nc(/C=C/c3ccc(Cl)cc3)[nH]c2c1,-136,136*,0.97,83,1,0
Cc1ccc(-c2nc3ccccc3[nH]2)s1,-114,114,5.5*,123,2,0
C#CCn1c(=NC(=O)CN2C(=O)CCC2=O)sc2cc(S(N)(=O)=O)ccc21,6,-6,0.99,96,4,0
Cc1ccc(C)c(S(=O)(=O)NCC(=O)NCc2ccco2)c1,-38,38,1.2,96,1,0
O=C(NCCCn1ccnc1)c1ccncc1,13,-13,1.2,98,0,0
CCOC(=O)/C(C#N)=C/c1ccc(OCC(=O)Nc2ccc(C)c(C)c2)c(OC)c1,-20,20,1.1,105,-3,0
Cc1c(C(=O)OC2CCCC2)[nH]c2c1C(=O)CC(c1ccco1)C2 (configuration not stated),94*,-94,4.3*,97,-4,0
O=C(c1cccc(COc2ccc(Cl)cc2Cl)c1)N1CCN(c2ccccn2)CC1,-173,173*,1.9,115,7,1
O=C(c1ccc(Cl)c([N+](=O)[O-])c1)N1CCN(c2ccccn2)CC1,-12,12,1,107,-1,0
O=C(CC(=O)c1cc(Cl)ccc1O)c1ccccc1,-58,58,2,131*,5,0
O=C(O)/C=C\C(=O)N1CCc2ccccc21,-20,20,0.95,92,-3,0
Nc1cc(N)cc(-c2nc3ccccc3[nH]2)c1,-15,15,0.56,109,7,0
O=C(COc1cccc(C(F)(F)F)c1)N1CCN(c2ccc(O)cc2)CC1,-10,10,2.4,100,-2,0
O=C(/C=C/c1ccc(Cl)cc1Cl)N1CCc2ccccc21,-103,103,2.9,141*,1,1
Cc1ccccc1C(=O)N1CCN(c2ccccn2)CC1,-7,7,1.2,94,-1,0
CCOC(=O)CCCCNC(=O)Nc1ccccc1,13,-13,1.3,97,-3,0
COc1ccc(/C=C/c2ccncc2)cc1,-49,49,1.9,144*,1,0
CCC1Sc2ccccc2N(CC(=O)NC2CCCCC2)C1=O (configuration not stated),-11,11,1.1,101,9.3*,0
O=C(Sc1nnc(-c2ccccc2)o1)N1c2ccccc2Sc2ccccc21,-14,14,0.88,94,2,0
c1ccc2[nH]c(-c3ccncc3)nc2c1,-19,19,1.2,88,-2,0
O=C(NC(=S)Nc1cc([N+](=O)[O-])ccc1Cl)c1ccccc1,-14,14,1.7,121,6,0
Cc1cc(-c2nc3ccccc3[nH]2)ccc1N,-107,107,5*,116,0,0
SMILES,APP transl inh,APP 5'UTR act,NF-kB neuron act,STAT1 activator,Wee1 degr inh,Hsp70 activator
CCC(=O)c1cc(-c2nc3ccccc3n2C)n(C)c1,13,-13,1.2,95,0,0
Cc1cccc(C(=O)CC(=O)c2cc(Cl)ccc2O)c1,-16,16,1.4,108,-1,-1
O=[N+]([O-])c1ccc(-c2nc3ccc([N+](=O)[O-])cc3[nH]2)cc1,-30,30,1.4,131*,1,0
CC(=O)Nc1ccc(N2C(C(C)=O)=NN(c3ccc(Cl)cc3)C2c2sccc2C)cc1 (configuration not stated),-27,27,0.94,99,-2,0
Nc1ccc2nc(-c3ccc(Cl)cc3)[nH]c2c1,-61,61,8.5*,/,/,/
Cc1ccc(-n2nnc3c(=O)n(CC(=O)NCc4ccccc4)cnc32)cc1,13,-13,1.1,101,15*,0
Cc1[nH]c2ccccc2c1N=Nc1cccc(C(=O)O)c1,-83,83,4.1*,147*,2,0
Cc1csc2ncc(C(=O)Nc3ccccc3Cl)c(=O)n12,-54,54,2,131*,4,0
Cc1ccc(N2CCN(c3cc(C)nc4nc(C)nn34)CC2)c(C)c1,9,-9,1.3,102,6,0
COc1nc(OC)nc(N2CCCCCC2)n1,1,/,1.2,91,-2,0
CCCCC(=O)Nc1sc2c(c1C(N)=O)CCC2,-21,21,1.6,116,0,1
Cc1csc2ncc(C(=O)Nc3ccon3)c(=O)n12,2,-2,1.3,105,3,0
C=CCOC(=O)c1[nH]c2c(c1C)C(=O)CC(c1ccco1)C2 (configuration not stated),96*,-97,4.7*,97,0,1
COC(=O)c1ccc(-c2nc3ccccc3[nH]2)cc1,-131,131,7.1*,122,1,0
Cc1c(C(=O)OCC2CCCO2)[nH]c2c1C(=O)CC(c1ccco1)C2 (configuration not stated),33,-33,0.54,96,6,0
O=C(N/N=C/c1ccccn1)NC12CC3CC(CC(C3)C1)C2,/,/,/,/,10.0*,/
COc1cc(/C=C2/CC/C(=C/c3ccc(O)c(OC)c3)C2=O)ccc1O,/,/,/,/,10.0*,/
Cc1cc(OCC(=O)Nc2cc(-c3nn4c(C)nnc4s3)ccc2C)ccc1Cl,-11,11,1.1,102,0,0
COc1ccc(-c2cc3nc4n(c(=O)c3s2)CCC4)cc1,-160,160*,1.1,40,-4,-1
CSc1ccccc1-c1nnc(-c2ccccc2)o1,-140,140*,5.5*,144*,4,0
Cn1cccc1/C=C(\C#N)c1ccccc1,-10,10,1.3,95,-2,0
COc1cccc(NC(=O)/C=C/c2ccco2)c1,-74,73,3.7*,128,0,0
COc1cccc(C(=O)Oc2c(Br)cc(Br)cc2/C=N/NC(=O)c2cc(C)[nH]n2)c1,45*,-45,0.84,94,-3,0
